Columns and labels:
[1] = molecular target: Sphingosine kinase 1 (Homo sapiens) (UniProt Q9NYA1); conditions: at 1 µM;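 also: mean SPHK1 inhibition value reported from the GSK PKIS kinase panel screen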
[2] = molecular target: T1, Sphingosine kinase 2 (Homo sapiens) (UniProt Q9NRA0); conditions: at 0.1 µM
T1 sequence (whole entry): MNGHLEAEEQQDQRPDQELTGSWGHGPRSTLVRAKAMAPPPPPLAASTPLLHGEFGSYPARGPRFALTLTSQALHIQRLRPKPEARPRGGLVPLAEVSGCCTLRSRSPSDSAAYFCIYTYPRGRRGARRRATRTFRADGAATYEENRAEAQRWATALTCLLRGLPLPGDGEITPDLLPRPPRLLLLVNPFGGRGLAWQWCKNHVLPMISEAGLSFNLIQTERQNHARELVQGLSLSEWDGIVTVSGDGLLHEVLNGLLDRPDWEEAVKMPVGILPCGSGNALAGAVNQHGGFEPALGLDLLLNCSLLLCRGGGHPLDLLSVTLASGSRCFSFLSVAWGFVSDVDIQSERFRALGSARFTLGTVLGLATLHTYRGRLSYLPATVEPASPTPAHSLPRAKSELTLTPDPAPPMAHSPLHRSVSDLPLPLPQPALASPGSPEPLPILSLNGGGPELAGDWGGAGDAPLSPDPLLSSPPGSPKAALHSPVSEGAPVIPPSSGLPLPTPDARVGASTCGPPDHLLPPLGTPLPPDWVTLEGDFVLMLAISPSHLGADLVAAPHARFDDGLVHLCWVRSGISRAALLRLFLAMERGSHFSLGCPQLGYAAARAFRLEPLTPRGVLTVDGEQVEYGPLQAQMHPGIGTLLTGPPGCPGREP

[3] = molecular target: T1, Sphingosine kinase 2 (Homo sapiens); conditions: at 1 µM
[4] = molecular target: Casein kinase II subunit alpha (Homo sapiens) (UniProt P68400); conditions: at 0.1 µM
Chain of Casein kinase II subunit alpha (Homo sapiens) (P68400 whole entry, looked up): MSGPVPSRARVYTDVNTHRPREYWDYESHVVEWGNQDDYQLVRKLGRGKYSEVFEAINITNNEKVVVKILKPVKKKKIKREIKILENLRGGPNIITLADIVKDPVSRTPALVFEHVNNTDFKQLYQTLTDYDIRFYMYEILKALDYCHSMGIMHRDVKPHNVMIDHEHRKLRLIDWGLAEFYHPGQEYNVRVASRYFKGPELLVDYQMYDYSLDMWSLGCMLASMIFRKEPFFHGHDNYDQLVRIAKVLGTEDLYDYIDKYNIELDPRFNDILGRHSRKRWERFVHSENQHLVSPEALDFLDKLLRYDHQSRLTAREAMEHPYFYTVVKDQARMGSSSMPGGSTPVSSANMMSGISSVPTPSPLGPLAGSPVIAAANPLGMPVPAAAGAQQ

[5] = molecular target: Casein kinase II subunit alpha (Homo sapiens) (UniProt P68400); conditions: at 1 µM
[6] = molecular target: T2, Inhibitor of nuclear factor kappa-B kinase subunit alpha (Homo sapiens) (UniProt O15111); conditions: at 0.1 µM
T2 sequence (whole entry): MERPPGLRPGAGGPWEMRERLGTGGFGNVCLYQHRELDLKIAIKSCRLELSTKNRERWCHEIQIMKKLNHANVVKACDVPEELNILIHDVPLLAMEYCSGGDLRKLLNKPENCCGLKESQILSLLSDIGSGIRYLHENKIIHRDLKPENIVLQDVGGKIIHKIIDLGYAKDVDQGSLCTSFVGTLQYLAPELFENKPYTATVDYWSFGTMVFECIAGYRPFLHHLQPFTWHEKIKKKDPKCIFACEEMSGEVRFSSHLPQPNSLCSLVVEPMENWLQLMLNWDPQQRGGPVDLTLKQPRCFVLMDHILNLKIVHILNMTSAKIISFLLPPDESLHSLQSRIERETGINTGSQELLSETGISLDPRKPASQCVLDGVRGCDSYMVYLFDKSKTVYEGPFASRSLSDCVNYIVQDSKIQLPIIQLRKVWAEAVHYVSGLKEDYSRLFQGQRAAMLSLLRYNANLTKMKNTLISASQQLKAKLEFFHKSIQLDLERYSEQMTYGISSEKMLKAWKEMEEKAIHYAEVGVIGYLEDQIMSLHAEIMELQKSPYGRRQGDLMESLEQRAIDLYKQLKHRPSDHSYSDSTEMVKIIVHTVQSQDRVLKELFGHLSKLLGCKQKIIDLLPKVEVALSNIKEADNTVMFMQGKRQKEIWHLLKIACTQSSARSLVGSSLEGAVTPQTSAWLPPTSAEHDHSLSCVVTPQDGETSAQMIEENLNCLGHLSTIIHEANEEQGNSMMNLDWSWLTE

[7] = molecular target: T2, Inhibitor of nuclear factor kappa-B kinase subunit alpha (Homo sapiens); conditions: at 1 µM
[8] = molecular target: T3, Inhibitor of nuclear factor kappa-B kinase subunit beta (Homo sapiens) (UniProt O14920); conditions: at 0.1 µM
T3 sequence (whole entry): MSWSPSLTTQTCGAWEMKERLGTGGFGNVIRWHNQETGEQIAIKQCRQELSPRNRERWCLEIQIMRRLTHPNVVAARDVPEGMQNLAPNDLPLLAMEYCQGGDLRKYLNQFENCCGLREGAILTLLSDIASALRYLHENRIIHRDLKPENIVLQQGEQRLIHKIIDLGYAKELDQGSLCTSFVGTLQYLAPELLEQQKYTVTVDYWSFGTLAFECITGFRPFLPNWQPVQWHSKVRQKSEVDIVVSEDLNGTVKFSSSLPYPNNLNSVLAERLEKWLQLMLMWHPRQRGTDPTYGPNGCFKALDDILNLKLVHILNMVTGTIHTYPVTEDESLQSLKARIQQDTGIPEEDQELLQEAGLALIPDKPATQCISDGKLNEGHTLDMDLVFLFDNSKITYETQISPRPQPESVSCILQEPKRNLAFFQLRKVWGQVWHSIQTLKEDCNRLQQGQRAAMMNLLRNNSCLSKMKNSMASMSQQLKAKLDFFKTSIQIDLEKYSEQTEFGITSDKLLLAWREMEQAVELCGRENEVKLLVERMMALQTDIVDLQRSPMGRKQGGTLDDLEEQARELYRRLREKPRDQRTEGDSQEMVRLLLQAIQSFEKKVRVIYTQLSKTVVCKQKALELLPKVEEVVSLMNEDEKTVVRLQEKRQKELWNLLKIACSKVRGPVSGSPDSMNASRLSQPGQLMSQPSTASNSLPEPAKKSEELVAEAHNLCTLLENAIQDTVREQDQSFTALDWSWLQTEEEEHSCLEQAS

[9] = molecular target: T3, Inhibitor of nuclear factor kappa-B kinase subunit beta (Homo sapiens); conditions: at 1 µM
[10] = molecular target: T4, Inhibitor of nuclear factor kappa-B kinase subunit epsilon (Homo sapiens) (UniProt Q14164); conditions: at 0.1 µM
T4 sequence (whole entry): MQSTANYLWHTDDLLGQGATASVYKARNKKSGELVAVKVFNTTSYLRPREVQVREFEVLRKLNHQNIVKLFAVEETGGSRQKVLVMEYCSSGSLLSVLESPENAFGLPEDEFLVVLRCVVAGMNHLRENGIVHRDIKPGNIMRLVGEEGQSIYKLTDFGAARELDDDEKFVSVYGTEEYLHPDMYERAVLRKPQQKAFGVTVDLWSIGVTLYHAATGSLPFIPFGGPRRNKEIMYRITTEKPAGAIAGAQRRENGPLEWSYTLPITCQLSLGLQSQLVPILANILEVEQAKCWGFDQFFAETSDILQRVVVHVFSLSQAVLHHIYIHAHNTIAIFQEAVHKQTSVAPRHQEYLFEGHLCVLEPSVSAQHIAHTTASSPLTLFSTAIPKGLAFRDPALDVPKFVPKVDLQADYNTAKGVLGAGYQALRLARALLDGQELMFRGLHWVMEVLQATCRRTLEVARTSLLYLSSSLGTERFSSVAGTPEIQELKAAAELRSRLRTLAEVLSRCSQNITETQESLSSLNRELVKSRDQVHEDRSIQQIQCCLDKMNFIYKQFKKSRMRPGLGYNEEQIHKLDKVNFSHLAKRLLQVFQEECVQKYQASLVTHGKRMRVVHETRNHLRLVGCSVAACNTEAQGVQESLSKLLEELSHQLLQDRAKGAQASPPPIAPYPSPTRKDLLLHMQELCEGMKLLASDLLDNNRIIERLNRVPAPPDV

[11] = molecular target: T4, Inhibitor of nuclear factor kappa-B kinase subunit epsilon (Homo sapiens); conditions: at 1 µM
[12] = molecular target: T5, Serine/threonine-protein kinase Nek1 (Homo sapiens) (UniProt Q96PY6); conditions: at 0.1 µM
T5 sequence (whole entry): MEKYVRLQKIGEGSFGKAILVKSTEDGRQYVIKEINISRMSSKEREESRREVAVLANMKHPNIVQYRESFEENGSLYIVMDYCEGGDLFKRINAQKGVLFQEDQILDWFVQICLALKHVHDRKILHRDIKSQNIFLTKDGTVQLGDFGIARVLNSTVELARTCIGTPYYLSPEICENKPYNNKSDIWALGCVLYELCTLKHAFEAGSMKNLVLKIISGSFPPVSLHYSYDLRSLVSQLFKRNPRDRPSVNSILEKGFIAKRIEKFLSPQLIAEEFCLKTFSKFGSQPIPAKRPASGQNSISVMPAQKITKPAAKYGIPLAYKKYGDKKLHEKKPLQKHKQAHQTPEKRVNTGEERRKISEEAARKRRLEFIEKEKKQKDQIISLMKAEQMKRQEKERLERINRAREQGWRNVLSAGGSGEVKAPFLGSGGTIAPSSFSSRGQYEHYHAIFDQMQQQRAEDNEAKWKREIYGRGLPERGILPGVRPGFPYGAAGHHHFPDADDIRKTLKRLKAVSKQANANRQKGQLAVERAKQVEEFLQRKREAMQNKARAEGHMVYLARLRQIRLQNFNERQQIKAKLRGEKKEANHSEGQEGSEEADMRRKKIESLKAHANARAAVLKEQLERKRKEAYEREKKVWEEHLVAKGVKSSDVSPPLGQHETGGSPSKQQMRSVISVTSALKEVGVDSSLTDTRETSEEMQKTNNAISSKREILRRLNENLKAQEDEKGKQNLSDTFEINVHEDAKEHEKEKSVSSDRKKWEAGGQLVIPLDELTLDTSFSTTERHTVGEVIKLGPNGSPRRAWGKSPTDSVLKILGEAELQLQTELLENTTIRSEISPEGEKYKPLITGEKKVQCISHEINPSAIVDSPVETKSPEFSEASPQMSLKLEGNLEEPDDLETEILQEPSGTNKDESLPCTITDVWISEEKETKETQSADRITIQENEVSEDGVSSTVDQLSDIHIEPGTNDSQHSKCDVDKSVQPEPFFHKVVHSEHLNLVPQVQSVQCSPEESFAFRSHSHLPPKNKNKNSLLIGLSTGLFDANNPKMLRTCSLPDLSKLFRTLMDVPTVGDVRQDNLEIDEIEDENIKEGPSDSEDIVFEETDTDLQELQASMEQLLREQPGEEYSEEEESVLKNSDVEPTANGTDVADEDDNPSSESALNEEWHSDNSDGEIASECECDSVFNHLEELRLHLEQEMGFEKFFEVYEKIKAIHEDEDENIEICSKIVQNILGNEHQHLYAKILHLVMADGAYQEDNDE

[13] = molecular target: T5, Serine/threonine-protein kinase Nek1 (Homo sapiens); conditions: at 1 µM
[14] = molecular target: T6, Serine/threonine-protein kinase Nek2 (Homo sapiens) (UniProt P51955); conditions: at 0.1 µM
T6 sequence (whole entry): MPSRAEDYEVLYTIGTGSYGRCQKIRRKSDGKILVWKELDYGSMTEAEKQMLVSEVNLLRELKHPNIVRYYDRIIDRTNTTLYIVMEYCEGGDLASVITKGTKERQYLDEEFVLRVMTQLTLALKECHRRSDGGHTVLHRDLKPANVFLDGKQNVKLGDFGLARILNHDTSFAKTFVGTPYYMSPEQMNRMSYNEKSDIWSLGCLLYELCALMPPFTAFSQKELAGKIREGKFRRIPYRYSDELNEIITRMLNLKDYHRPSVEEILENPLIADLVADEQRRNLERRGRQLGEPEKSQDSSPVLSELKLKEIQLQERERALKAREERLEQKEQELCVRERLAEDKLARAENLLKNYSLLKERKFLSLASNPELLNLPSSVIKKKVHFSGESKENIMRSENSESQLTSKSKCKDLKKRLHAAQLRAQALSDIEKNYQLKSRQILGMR

[15] = molecular target: T6, Serine/threonine-protein kinase Nek2 (Homo sapiens); conditions: at 1 µM
[16] = molecular target: Serine/threonine-protein kinase Nek6 (Homo sapiens) (UniProt Q9HC98); conditions: at 0.1 µM
Chain of Serine/threonine-protein kinase Nek6 (Homo sapiens) (Q9HC98 whole entry): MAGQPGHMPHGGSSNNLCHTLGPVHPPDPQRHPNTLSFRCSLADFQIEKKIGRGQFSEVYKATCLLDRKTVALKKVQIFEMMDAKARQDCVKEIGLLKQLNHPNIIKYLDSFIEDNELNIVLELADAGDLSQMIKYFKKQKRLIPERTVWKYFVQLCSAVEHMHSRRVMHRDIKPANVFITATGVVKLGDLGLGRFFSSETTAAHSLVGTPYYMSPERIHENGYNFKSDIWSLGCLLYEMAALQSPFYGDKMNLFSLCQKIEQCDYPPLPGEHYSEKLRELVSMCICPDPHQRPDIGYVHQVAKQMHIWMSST

[17] = molecular target: Serine/threonine-protein kinase Nek6 (Homo sapiens) (UniProt Q9HC98); conditions: at 1 µM
[18] = molecular target: Serine/threonine-protein kinase Nek7 (Homo sapiens) (UniProt Q8TDX7); conditions: at 0.1 µM
Chain of Serine/threonine-protein kinase Nek7 (Homo sapiens) (Q8TDX7 whole entry, looked up): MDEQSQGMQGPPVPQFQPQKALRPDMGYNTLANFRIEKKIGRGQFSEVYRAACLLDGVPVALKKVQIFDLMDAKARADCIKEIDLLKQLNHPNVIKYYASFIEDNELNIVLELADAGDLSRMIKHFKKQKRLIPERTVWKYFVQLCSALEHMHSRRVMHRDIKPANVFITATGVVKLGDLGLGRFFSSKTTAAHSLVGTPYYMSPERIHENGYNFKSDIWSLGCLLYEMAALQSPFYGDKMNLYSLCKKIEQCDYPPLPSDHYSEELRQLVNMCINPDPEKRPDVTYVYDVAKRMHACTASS

[19] = molecular target: Serine/threonine-protein kinase Nek7 (Homo sapiens) (UniProt Q8TDX7); conditions: at 1 µM
[20] = molecular target: T7, Serine/threonine-protein kinase Nek9 (Homo sapiens) (UniProt Q8TD19); conditions: at 0.1 µM;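 also: reported value is the mean percent inhibition of NEK9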
T7 sequence (whole entry): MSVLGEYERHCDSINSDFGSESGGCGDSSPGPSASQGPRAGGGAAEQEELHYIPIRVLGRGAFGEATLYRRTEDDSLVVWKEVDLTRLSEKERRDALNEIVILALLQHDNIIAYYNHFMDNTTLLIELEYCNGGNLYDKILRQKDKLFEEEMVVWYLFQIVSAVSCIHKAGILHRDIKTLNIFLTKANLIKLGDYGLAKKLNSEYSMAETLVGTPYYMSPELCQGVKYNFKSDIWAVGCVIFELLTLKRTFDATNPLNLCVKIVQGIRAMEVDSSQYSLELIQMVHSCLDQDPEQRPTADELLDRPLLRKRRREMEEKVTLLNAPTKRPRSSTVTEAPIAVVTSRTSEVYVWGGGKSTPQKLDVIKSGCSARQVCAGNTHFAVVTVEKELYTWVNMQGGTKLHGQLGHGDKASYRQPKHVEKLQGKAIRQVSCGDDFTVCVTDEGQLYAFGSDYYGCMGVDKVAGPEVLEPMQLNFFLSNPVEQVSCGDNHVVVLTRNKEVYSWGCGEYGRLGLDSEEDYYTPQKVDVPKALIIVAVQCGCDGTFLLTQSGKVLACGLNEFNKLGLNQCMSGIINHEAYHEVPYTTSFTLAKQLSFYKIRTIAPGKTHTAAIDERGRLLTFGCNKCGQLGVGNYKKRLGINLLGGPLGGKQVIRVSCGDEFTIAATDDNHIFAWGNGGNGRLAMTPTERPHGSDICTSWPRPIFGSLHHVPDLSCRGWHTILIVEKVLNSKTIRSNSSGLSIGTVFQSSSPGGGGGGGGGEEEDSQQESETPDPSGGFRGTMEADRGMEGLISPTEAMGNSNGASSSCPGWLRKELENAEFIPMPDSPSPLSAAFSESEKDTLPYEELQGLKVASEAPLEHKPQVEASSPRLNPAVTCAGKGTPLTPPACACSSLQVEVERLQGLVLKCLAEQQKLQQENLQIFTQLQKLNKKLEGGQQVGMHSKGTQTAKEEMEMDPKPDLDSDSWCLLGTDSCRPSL

Chain of Sphingosine kinase 1 (Homo sapiens) (Q9NYA1 whole entry): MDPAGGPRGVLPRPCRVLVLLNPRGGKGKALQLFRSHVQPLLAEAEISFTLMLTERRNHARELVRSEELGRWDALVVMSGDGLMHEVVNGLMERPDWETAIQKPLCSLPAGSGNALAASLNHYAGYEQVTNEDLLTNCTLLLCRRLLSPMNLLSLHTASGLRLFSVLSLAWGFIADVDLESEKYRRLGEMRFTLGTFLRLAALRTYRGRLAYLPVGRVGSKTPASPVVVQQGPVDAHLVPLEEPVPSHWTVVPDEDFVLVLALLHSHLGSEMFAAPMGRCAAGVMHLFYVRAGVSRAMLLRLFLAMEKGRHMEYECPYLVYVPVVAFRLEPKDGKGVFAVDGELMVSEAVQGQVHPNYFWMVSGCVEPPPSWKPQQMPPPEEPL

SMILES | inhibition [1] [%] | inhibition [2] [%] | inhibition [3] [%] | inhibition [4] [%] | inhibition [5] [%] | inhibition [6] [%] | inhibition [7] [%] | inhibition [8] [%] | inhibition [9] [%] | inhibition [10] [%] | inhibition [11] [%] | inhibition [12] [%] | inhibition [13] [%] | inhibition [14] [%] | inhibition [15] [%] | inhibition [16] [%] | inhibition [17] [%] | inhibition [18] [%] | inhibition [19] [%] | inhibition [20] [%]
O=C1Nc2ccc(-c3cccnc3)cc2C1=Cc1cc(Br)c(O)c(Br)c1 | -0.37 | 0.41 | -1.79 | 4.96 | 14.5 | 5.26 | 7.66 | 4.92 | 2.14 | 3.51 | 92.1 | 2.32 | 0.46 | 4.11 | 2.79 | 4.82 | 0.55 | 5.27 | 4.87 | 6.61
CS(=O)(=O)Nc1cccc(-c2ccc3c(NC(=O)C4CC4)n[nH]c3c2)c1 | -0.74 | 1 | 0.16 | -2.9 | -3.51 | -2.77 | -6.36 | 8.91 | 3.62 | 2.67 | 2.59 | 0.75 | 1.07 | 1.36 | 0.27 | 1.36 | -1.38 | 2.34 | 1.08 | 2.01
